Results from article PMC12864922, “TDP-43 directly inhibits mRNA accumulation in neurites through modulation of mRNA stability”.
Whole data set: some 9,900 sequences, median “r (bound/input frequency ratio)” near 0.7, cut for the highest 2% near 6.5. The sample as a whole holds a higher share of the highest values than the screen did.

B1: ENSMUSG00000090935.612|Synj2bp (ssRNA)
RNA: GGGAGUUCUACAGUCCGACGAUCGCUUCGAUAUCCGCAUGCUAUUUUCUGUGUGGGUGAUUUCAUUUAAUUAAUUGGACAGUCUAGCCACAGGCAACAAAUAGAAAUAGUAUUUGUAAUUAUAGUCUAUGCCAGGGACUGUCUUAAACUGAUUAGUAACACUAUGACUUACCCUGAGAUCUAAGUAUUGCUAUAAAGAGACUGAAGAGGAGAGAAUAAAGUAUUUUCCUAGGACUACAUAGUUGGUAAAAGAGAAUCAUGAUUUAAACUCUGGACUAUGGAUGGCAGUAUCAGUAAUAUUCCCCUCUUGCGGUCGCACUAGUGUGGAAUUCUCGGGUGUCAAGG
B2: ENSMUSG00000061578.450|Ksr2 (ssRNA)
RNA: GGGAGUUCUACAGUCCGACGAUCGCUUCGAUAUCCGCAUGCUACUUCUAACCUUGUACUGGGACAUCAUCUAUGUCCCCAUCCCCAGAGCUGAAUUAGAGACACCAAGUAGCCUCUUGGGUUGUUUUGUGGGGUGUUCCCCUUGCUGGUCAAAGGAGUGGAAAGCCACCUUGCUGUAAAUGCUCUUGUUUUCUGUAGCAAUCUUGAACUCUUUUUUUUUUUUGUUCGUUUGUUUGUUUGUUUGUUUGUUUGUUUUUUCAAGACAGGGUUUUUCUGUAUAGCCCUGGCUGUCCUGGAACUCAUUCUCUUGCGGUCGCACUAGUGUGGAAUUCUCGGGUGUCAAGG
B3: ENSMUSG00000043670.112|Diras1 (ssRNA)
RNA: GGGAGUUCUACAGUCCGACGAUCGCUUCGAUAUCCGCAUGCUACCGUGACCUCUGACCUGUGGCCUUCCCUGGGUCCAGAACACCCCUGUCCUCUCCUGUCUGCACACCAGGGUGGAUGGGCCCGAGGGCUGGGCCUCAGGCACCAGGCAAUAAACACAGGGCCUGCAGCAAUGCCCUGGCCACCCCGAGUACCACCUCUGGAAUAGCAGACGCCCACAGCACAAGCCCAGGACUGUCCCUUCAGGGGAGGCACACUGGAACCCUGAACUUGGAGUGUGGAGUGGCUGCCUGGACACUGCCCACUCUUGCGGUCGCACUAGUGUGGAAUUCUCGGGUGUCAAGG
B4: ENSMUSG00000090935.544|Synj2bp (ssRNA)
RNA: GGGAGUUCUACAGUCCGACGAUCGCUUCGAUAUCCGCAUGCUAUUGUUGAUCUAAAUAAAAAAUAUCAUUGGUAGAAGUUUUACUUUGGUUGAUAAGGAUUCUGAUAACAUUUGGGUCUCCUUAGGAAAGAAACACUUAACUAAAACAUUUAAGUUUUAGGCAAAUACUGUAAUAUUUCACUCUUAGUUAUAUGAAAACUAAAUGAGAUGUUGAGAAUCUAUAUAGAUUAUUCAAAUUUUAUGUUUCUUAUAGACUGACUCAAAUAUUCCUACCACCUUAAAAUUAUAUAUGAUGCACCUACCCUCUUGCGGUCGCACUAGUGUGGAAUUCUCGGGUGUCAAGG
B5: ENSMUSG00000029028.198|Lrrc47 (ssRNA)
RNA: GGGAGUUCUACAGUCCGACGAUCGCUUCGAUAUCCGCAUGCUAUGUGUACGCAUCUGUACCAGCACACAGCUGCCAUCCCUCGAGCCACAGUGCCUGGUCCUAAGGACCCAGCAGCUGCACAGAGGACUUGGUGGCCCCGUGCCUUGCCAUCUGGCUGAGAAGAGAACCAGACCCUCAGCCUUCCCCCUCGACACCUUCUCGUUGGUGACCUCUGACCUUAAAGGACCAUUUCUACCUUCUGUAAAAGAACACCUGUUUGGGGUUGCGUGCGGCUUUCAUCCUAAGGCCGUGCGAGAGCCGUUCUCUUGCGGUCGCACUAGUGUGGAAUUCUCGGGUGUCAAGG
B6: ENSMUSG00000029636.117|Wasf3 (ssRNA)
RNA: GGGAGUUCUACAGUCCGACGAUCGCUUCGAUAUCCGCAUGCUAGGAGCCCUGUGGGUACUCAUGUGGAAAGUGCCCACUGACUUUGGCAGAUGGAGUUCACUUUCAUGGCUAGCCCUGAUAGCGUUGGGCACCAGUUAGCCAGGCCAUGUUCAAGCUGCCUAGAGUCUGCAGAGCUUGCAUGGCAGAGCGGCCGCAUCUGGUUCCCUCCUACUCCACCCAGUGGAAAAGAGACCUCCACGUUUUAUUUUCUGGGAUCCCUGCUCCUCUGUUCACCAGGGAGUGAGCACAGGUCAGCACCUCACCUCUUGCGGUCGCACUAGUGUGGAAUUCUCGGGUGUCAAGG
B7: ENSMUSG00000042529.497|Kcnj12 (ssRNA)
RNA: GGGAGUUCUACAGUCCGACGAUCGCUUCGAUAUCCGCAUGCUAGGGCCCCUGCAGCUGGACCAUGUACAGGGCUCCCUGGGGCUUGUCCUCAGGGGCAGAGAAGGACAUGGUGGCAGCAGCACUGAGAACAGGAGCAUGGCCUCUCUCAGACCCCAGGGCAGUCAUUCAGUCUUUUCCAUGGACACUCCCCACCGCUCCACAUACUGCCUCCGCCUCAUUCUUGGGCUCUUCCUGCCUUGCUGUCUUUCCUUCCACACAGAAGCACCAAGCAUCAUCCAUUCCCAUAGGCAAGCCCAGGGCACCUCUUGCGGUCGCACUAGUGUGGAAUUCUCGGGUGUCAAGG
B8: ENSMUSG00000058297.521|Spock2 (ssRNA)
RNA: GGGAGUUCUACAGUCCGACGAUCGCUUCGAUAUCCGCAUGCUAGACCACGUGUGAUGGGUGGGCACAGGUCUGCCUUGCUCCAGCCCCCUCCCUUGGUUUCUGUUGGUACCCAUUUGGCUUUUAUCUGCUUUCUGCUUCACCACUAAGUGCGUAGGUGGGGUCUUUUGAUAUCGGCUCCCCAAAGCCCAAGCCCACAGCCCUAGGAGAGAACCAGGGGCCCAUCUUUGACACCUGGGCCAUCACGAGCCCUCCCGCCUGCAGUUGUCCUAGGGAAAGACCUGGGGGUGCAAAAGGAGAUUCAACUCUUGCGGUCGCACUAGUGUGGAAUUCUCGGGUGUCAAGG

What follows are binders tested against TDP-43 (Homo sapiens, UniProt Q13148 1-414) (assay: RNA Bind-n-Seq with designed 260-mer pool; 25 mM Tris-HCl, 150 mM KCl, 3 mM MgCl2, BSA (printed 500 mg/mL), 20 units/mL SUPERase IN; pH not stated; 500 nM RNA pool, 1 h, 4 C; TDP-43 5, 50, 500 nM; high values mean tight binding). Conditions: protein: recombinant; tags: SBP (GST cleaved off with PreScission; pGEX-GST-SBP).
Chain of TDP-43 (Q13148 whole entry): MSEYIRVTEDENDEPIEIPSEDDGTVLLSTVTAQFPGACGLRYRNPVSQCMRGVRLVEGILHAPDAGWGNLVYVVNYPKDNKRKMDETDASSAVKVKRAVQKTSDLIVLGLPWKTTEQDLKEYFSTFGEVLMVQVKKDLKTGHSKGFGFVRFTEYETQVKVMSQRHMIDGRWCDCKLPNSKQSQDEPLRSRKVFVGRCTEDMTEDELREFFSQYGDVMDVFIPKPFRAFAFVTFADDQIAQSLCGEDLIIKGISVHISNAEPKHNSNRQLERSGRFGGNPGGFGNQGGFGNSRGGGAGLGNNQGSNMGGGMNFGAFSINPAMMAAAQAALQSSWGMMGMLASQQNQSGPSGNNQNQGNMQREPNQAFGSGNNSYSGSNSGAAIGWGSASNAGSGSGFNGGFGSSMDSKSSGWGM
Outline: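 In 25 mM Tris-HCl, 150 mM KCl, 3 mM MgCl2, BSA and SUPERase IN, 500 nM of an in vitro-transcribed 260-nt 3′ UTR oligo pool was incubated for 1 h at 4 °C with SBP-tagged TDP-43 (5, 50 or 500 nM) captured on streptavidin beads. RNA remaining after washes was biotin-eluted, reverse transcribed, PCR-amplified and sequenced. Binding, R, is the bound-sample abundance of each oligo, normalized to mapped reads, divided by its abundance in input. Each duplicate used a separate, independent protein batch.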
For B1, the binding signal was 0.0897 R (bound/input frequency ratio).
B2 was tested, and the binding signal was 2.73 R (bound/input frequency ratio).
In the case of B3, the binding signal is reported as 0.898 R (bound/input frequency ratio).
With B4 the binding signal was 0.0172 R (bound/input frequency ratio).
With B5 the binding signal was 0.346 R (bound/input frequency ratio).
With B6 the binding signal was 0.346 R (bound/input frequency ratio).
In the case of B7, the binding signal is reported as 0.929 R (bound/input frequency ratio).
With B8 the binding signal was 0.432 R (bound/input frequency ratio).
